Data from PubChem BioAssay AID2314 (National Center for Advancing Translational Sciences (NCATS), 2010).
Values joined by “and” are separate entries in the source; they are usually repeats but may differ in a detail not shown here. Equal values may be shown once. Out of some 300,000 compounds screened, about 37,000 (12%) were called active. Many of the other results were omitted from the sample, so actives are more common in it than they were. Values without a mark were called inactive. Cut-off read from the data, not from the text of the source: active = max response mostly above about 13% (no sharp cut-off); inactive = mostly below about 14%.

Assay: Cycloheximide Counterscreen for Small Molecule Inhibitors of Shiga Toxin; note: read at 38.3 µM for the half of the compounds with a filed dose; 0% is about no effect
Conditions: cell reporter, cycloheximide protein synthesis inhibition counterscreen; active compounds read high
Molecule `CN(C)CCN(Cc1ccccc1)S(=O)(=O)c1csc(C(N)=O)c1` has a max response of -8.34%. In the case of `CCN(CC)C(=O)CSc1ncnc2c1cnn2-c1ccccc1`, the max response was 38.4% (active). For `COc1ccc(Cc2nnc(NC(=O)Cc3cccs3)s2)cc1`, the max response was 12.7%. Molecule `Cc1ccc(C(=O)c2c(NC(=O)c3ccncc3)sc3c2CCCC3)cc1` has a max response of -4.15%. With `CC(C)(C)NC(=O)Cn1nnc(-c2ccccc2Cl)n1` the max response was 53.5% (active). In the case of `Cc1ccc(NS(=O)(=O)c2c(C)[nH]c(=O)[nH]c2=O)cc1C`, the max response was -1.76%. Molecule `O=C(O)CC(CC(=O)N1CCOCC1)c1ccccc1` (centres undefined) has a max response of -2.32%. With `N#CC(=C1SC=CS1)c1nc(-c2ccccc2)cs1` the max response was 58.5% (active). With `COc1cccc(NC(=O)CN(C)C(C)C(=O)Nc2ccc(C#N)cc2)c1` (centres undefined) the max response was 11.8%. Work on `CN(C(=O)Nc1ccc(Cl)cc1)n1cnc2ccccc2c1=O` yielded a max response of 3.38%. `c1ccc(CSCCc2ccncc2)cc1` showed a max response of 7.75%. Work on `CCOc1cc(/C=C2/C(=N)N3OC(C)=CC3=NC2=O)ccc1OC` yielded a max response of 4.64%. Molecule `CN(C(=O)CN1C(=O)S/C(=C\c2ccccc2F)C1=O)C1CCS(=O)(=O)C1` (centres undefined) has a max response of 0.582%. `N#CCC(=O)N/N=C/c1cn(Cc2ccc3ccccc3c2)c2ccccc12` gave a max response of 1.05%. For `Cc1cc(C)n(-c2nnc(N3CCN(c4ccccc4)CC3)nn2)n1`, the max response was 22.1% (active). Work on `O=C1NN(c2ccccc2)C(=O)/C1=C/c1ccc(-c2cccc(C(=O)O)c2)o1` yielded a max response of 21%. Molecule `Cc1ccc(-c2nn(C(C)(C)C)c3ncnc(N)c23)cc1` has a max response of -0.92%. For `O=C(CSc1nnc(-c2cnccn2)n1Cc1ccco1)c1ccc(Cl)c(Cl)c1`, the max response was 0.777%. Molecule `CCCOC(=O)c1[nH]c2c(c1C)C(=O)CC(c1cc(OC)c(OC)c(OC)c1)C2` (centres undefined) has a max response of 3.17%. In the case of `COc1c(C(C)C)oc2cc3oc(=O)ccc3cc12`, the max response was 60.5% (active). With `CC(=O)Nc1cccc(-c2cnc3ccccc3n2)c1` the max response was 34.8% (active). Molecule `O=C(NNC(=S)NC1CCCCC1)c1ccccc1Cl` has a max response of 5.48%. For `CC(Oc1ccccc1[N+](=O)[O-])C(=O)N/N=C/c1ccoc1` (centres undefined), the max response was -2.14%. For `CCCc1cc(=O)oc2cc(OCC(=O)Nc3ccc(CN4CCOCC4)cc3)c(Cl)cc12`, the max response was -3.2%. With `NS(=O)(=O)c1ccccc1NC(=O)c1c(O)c2ccccc2[nH]c1=O` the max response was 41.2% (active). In the case of `Cc1ccc2c(c1)N(C(=O)CCC(=O)N1CCc3ccccc3C1)CCO2`, the max response was 13.8%. In the case of `Cc1ccc(NS(=O)(=O)c2cn(C)c(=O)n(C)c2=O)c(C)c1`, the max response was -0.304%. Molecule `CN1CCN(c2ccc(CNS(=O)(=O)c3cccc(F)c3)cc2)CC1` has a max response of -2.69%. For `Cc1ccc(SCC(CC(C)C)N2CCN(CCc3ccccc3)CCC2=O)cc1` (centres undefined), the max response was 40% (active). With `CC(=O)Nc1ccc(Nc2c3ccccc3nc3ccccc23)cc1` the max response was -9.79%. Molecule `CCc1ccccc1NC(=O)c1cc(-c2ccc3c(c2)OCO3)on1` has a max response of 4.1%. Molecule `CC(C)(C)NC(=O)NC(=O)COC(=O)Cc1ccc(Cl)cc1Cl` has a max response of 2.66%. With `Cc1cccc(/C=N/NC(=O)CNc2cccc3ccccc23)n1` the max response was 45.5% (active). `O=c1oc2ccccc2c(NC2CCCCC2)c1NS(=O)(=O)c1ccc(Cl)cc1` gave a max response of -6.15%. Molecule `Cc1cc(-c2nnc(SCC(=O)Nc3ccc(F)cc3)n2N)n[nH]1` has a max response of 0.984%. Work on `CCn1c(=O)c2ccccc2n(CC(=O)N2CCCc3ccccc32)c1=O` yielded a max response of -2.55%. `O=C1C2N=NN(CC(=O)N3N=C(c4cccc5ccccc45)CC3c3ccccc3)C2C(=O)N1c1ccccc1` (centres undefined) gave a max response of -3.29%. With `COc1ccc(C(CCN(Cc2ccc(OC)c(OC)c2)C(=O)CCl)c2ccccc2)cc1` (centres undefined) the max response was -1.89%. Work on `Cc1ccc(/C=C/C(=O)Nc2ccc([N+](=O)[O-])c(NC(=O)/C=C/c3ccc(C)o3)c2)o1` yielded a max response of -2.46%. Molecule `CNC[C@H](CC1CCCCC1)NC[C@H](NCCC1CCCC1)[C@H](C)O` has a max response of -3.05%. In the case of `COc1ccc(/C=C/C(=O)c2ccc(OC)cc2O)cc1`, the max response was 41.2% (active). Work on `COC(=O)c1cc2occc2n1Cc1nc(-c2ccccc2C)oc1C` yielded a max response of -1.91%. With `Cc1ccc(-c2cc(=O)c3ccc(Cl)cc3[nH]2)cc1` the max response was -0.873% and 14.9%. In the case of `COc1ccc(C(=O)NC2CCN(C(=O)Nc3ccc(F)cc3)CC2)cc1`, the max response was -4.59%. `Cc1ccccc1N1CC(C(=O)Nc2ccc3c(c2)OCO3)CC1=O` (centres undefined) gave a max response of 15.7%. `Cc1cccc([C@H]2[C@@H]3C=CC[C@@H](C)[C@@H]3C(=O)N2Cc2ccccc2)c1` showed a max response of -6.21%. With `Cc1ccc2nc(-c3ccc(NC(=O)CN(C)S(=O)(=O)c4ccccc4)cc3)sc2c1` the max response was 41.9% (active). With `Cc1ccc(Nc2nc(N)nc(CSc3nnc(C)s3)n2)cc1` the max response was 34.9% (active). Work on `CC1CCN(C(=O)c2ccc3c(=O)n4c(nc3c2)CCCCC4)CC1` yielded a max response of 14.9%. In the case of `Cc1cc2ncn(CCCCOc3ccccc3)c2cc1C`, the max response was -2.02%. In the case of `Cc1ccc(OCCCC(=O)NC(C)c2ccccc2)c(C)c1` (centres undefined), the max response was 6.31%. In the case of `O=C(c1cccc(-n2cccc2)c1)N1CCN(S(=O)(=O)c2ccc(F)cc2)CC1`, the max response was 5.03%. `CC(=O)Cn1ncc(N2CCOCC2)c(Br)c1=O` gave a max response of 8.19%. `O=C(O)c1ccc(NC(=O)C2CCCCC2)cc1` showed a max response of -1.35%. Molecule `CC(NS(=O)(=O)c1ccc(Cl)cc1)C(=O)Nc1ccc2c(c1)OCCO2` (centres undefined) has a max response of -1.8%. `CC(C)[C@@H](C(=O)O)N(Cc1cccc(CN([C@H](C(=O)O)C(C)C)S(C)(=O)=O)c1)S(C)(=O)=O` gave a max response of -2.74%. Work on `CC1CCN(C(=O)/C(=C\c2ccccc2F)NC(=O)c2ccccc2)CC1` yielded a max response of 8.12%. `CCOC(=O)c1cccc(NC(=O)CN2C(=O)C3CC=CCC3C2=O)c1` (centres undefined) gave a max response of -0.226%. Molecule `CCc1ccc2oc(=O)cc(CN3CCCCC3C)c2c1` (centres undefined) has a max response of 10.3%.
